Screens (PubChem BioAssay)
GSIS activator – GLuc luminescence reporter in INS-1E cells, primary screen for activators of glucose-dependent secretion of insulin; INS-1E GLuc reporter insulin secretion, 2-3 h; activation, % at 16.6 µM; 370,000 compounds, 0.61% hits;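 active means lowest replicate activation of at least 40%, so every replicate reaches that level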;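 further: 0% = median of neutral control wells and 100% = median of IBMX positive control wells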
NSD2 HMT inh – NSD2 histone methyltransferase inhibitors, primary screen, biochemical, AlphaScreen, single concentration, set 2 | Histone-lysine N-methyltransferase NSD2 (Homo sapiens), O96028 | NSD2 peptide methylation, 120 min | inhibition, % at 12.5 µM | 310,000 compounds, 0.54% hits | AID 743445, 2014
Target sequence (O96028 whole entry, looked up): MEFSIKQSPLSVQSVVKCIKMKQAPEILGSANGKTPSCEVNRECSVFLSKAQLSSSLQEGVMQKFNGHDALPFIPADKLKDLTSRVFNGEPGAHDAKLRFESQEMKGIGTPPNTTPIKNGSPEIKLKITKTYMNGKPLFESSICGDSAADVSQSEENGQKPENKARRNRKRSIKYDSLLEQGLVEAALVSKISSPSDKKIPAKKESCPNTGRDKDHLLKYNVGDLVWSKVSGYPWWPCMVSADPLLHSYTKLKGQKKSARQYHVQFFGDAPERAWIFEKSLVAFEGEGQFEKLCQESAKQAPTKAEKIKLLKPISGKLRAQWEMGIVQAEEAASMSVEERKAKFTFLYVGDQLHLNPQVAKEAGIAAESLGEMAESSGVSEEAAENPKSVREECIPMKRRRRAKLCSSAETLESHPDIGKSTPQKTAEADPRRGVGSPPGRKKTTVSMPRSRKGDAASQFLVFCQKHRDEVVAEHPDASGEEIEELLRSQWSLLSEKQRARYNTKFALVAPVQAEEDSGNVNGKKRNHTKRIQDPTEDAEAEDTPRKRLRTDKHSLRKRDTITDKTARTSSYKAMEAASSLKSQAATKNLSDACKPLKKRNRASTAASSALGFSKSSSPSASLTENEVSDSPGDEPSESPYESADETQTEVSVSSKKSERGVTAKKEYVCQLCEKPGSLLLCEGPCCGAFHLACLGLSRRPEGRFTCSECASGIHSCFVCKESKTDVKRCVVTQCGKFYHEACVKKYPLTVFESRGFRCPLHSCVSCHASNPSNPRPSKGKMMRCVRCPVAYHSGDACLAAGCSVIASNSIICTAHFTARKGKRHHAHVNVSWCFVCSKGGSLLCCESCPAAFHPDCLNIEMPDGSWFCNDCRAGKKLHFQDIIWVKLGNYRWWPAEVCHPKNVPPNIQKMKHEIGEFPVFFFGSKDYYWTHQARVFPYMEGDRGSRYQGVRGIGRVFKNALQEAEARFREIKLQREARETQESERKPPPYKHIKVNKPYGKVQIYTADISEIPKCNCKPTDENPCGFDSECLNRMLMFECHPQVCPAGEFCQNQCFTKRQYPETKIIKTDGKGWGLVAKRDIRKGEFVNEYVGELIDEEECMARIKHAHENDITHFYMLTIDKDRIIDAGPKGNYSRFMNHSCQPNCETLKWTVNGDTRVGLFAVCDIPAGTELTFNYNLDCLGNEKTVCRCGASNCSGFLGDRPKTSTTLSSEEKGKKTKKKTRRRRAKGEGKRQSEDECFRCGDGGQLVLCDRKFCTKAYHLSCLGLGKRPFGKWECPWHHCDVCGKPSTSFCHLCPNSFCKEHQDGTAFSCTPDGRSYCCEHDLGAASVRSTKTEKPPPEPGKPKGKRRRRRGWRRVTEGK
MITF act – activators of MITF-driven TRPM1 promoter reporter, primary screen, cell-based, SK-MEL-5, luciferase, single point; 300,000 compounds, 0.75% hits; activation, % at 12.5 µM; SK-MEL-5 TRPM1-promoter luciferase, 24 h; % of positive control, neutral wells = 0;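 active means mean activation of at least 80% with every replicate also reaching 80%; inconclusive means mean reaches 80% but some replicate falls short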;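 further: 0% = neutral control wells and 100% = parthenolide positive control wells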
miR-122 sensor – miR-122 Renilla sensor signal increase in Huh7, primary screen, miR-122 inhibitor project, cell-based, single point, plate reader. activation (reporter increase), % at 12.5 µM. Huh7 miR-122 Renilla luciferase sensor, 48 h; neutral wells = 0, positive control = 100. 340,000 compounds, 0.3% hits;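 active means mean replicate activation score at least 90 and every replicate individually at or above 90; inconclusive means only one of the two criteria met; inactive means neither criterion met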;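 further: higher luciferase means less miR-122 activity so hits act as miR-122 inhibitors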
Wnt act – Wnt/beta-catenin pathway activators, primary screen, cell-based, plate reader, single point; Wnt/beta-catenin reporter cell assay, activator; activation, % at 9.35 µM; 300,000 compounds, 1.2% hits; in the data active means activation above about 30%, passing the limit was not always enough; inconclusive means no clear call, values can overlap the other calls;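 further: 0% = neutral control wells and 100% = positive control wells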
DYRK1A inh – rat Dyrk1A kinase inhibitors, primary screen, biochemical, single point, plate reader; Dual specificity tyrosine-phosphorylation-regulated kinase 1A (Rattus norvegicus), Q63470; ADP-Glo luminescence, NFATc1 peptide; inhibition, % at 12.5 µM; 310,000 compounds, 0.43% hits;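 further: plate controls were vehicle with enzyme for no effect and no enzyme for full effect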
Starred values were filed as active, the others as inactive; u = inconclusive; x = no result shown; ! = not active in a repeat; [ ] = dose if it differs, or a comment. A selection: hits, their analogues and other compounds. The true share with any hit is near 2.4%. Unless noted, no stated cut-off is given here; in the data, active means inhibition above about 50%; inactive means the rest.

SMILES	GSIS activator	NSD2 HMT inh	MITF act	miR-122 sensor	Wnt act	DYRK1A inh
Cn1ccnc1SCC(=O)Nc1ccc(SC(F)F)cc1	-19	3	109*	-8	28	2
O=C(CSc1ncn(-c2ccccc2)n1)c1cccs1	x	0	90*	-9	u	18
Clc1ccc(OCCCc2nc(-c3ccncc3)no2)c(Cl)c1	x	-4	9	-1	-4	18
Cc1cccc(C)c1N/C=C/c1onc(C)c1[N+](=O)[O-]	x	-4	14	x	x	0
Cc1ccccc1S(=O)(=O)N1CC(=O)N2[C@@H](CO)[C@@H](c3ccc(C#CCN(C)C)cc3)[C@@H]2C1	1	x	x	x	x	x
Cc1noc(C)c1NC(=O)N(C)C[C@@H]1OCCCC[C@H](C)Oc2ccc(NS(=O)(=O)c3ccc(F)cc3)cc2C(=O)N([C@@H](C)CO)C[C@@H]1C	0	x	x	7[16.7 µM]	x	x
Cc1c(Cl)cccc1NC(=O)CCCN1C(=O)c2cccnc2C1=O	0	x	8	-13	34*	2
O=C(CSc1nnc(-c2ccc(O)cc2)o1)N1CCOCC1	x	-1	x	1	x	14
O=S(Cc1ccccc1)CC(O)(c1ccc(Cl)cc1)c1ccc(Cl)cc1 (stereo not drawn)	x	0	x	139*	-3	-5
Cc1cc(C)cc(OCCn2nnc3ccccc32)c1	1	-5	88*	2	4	-7
O=C(CSc1ncc(-c2ccccc2)[nH]1)Nc1ccccc1F	-11	1	88*	2	19	-4
O=C(Nc1cc2c(cc1C(=O)O)OCCCO2)c1ccc(C(F)(F)F)cc1	-13	3	31	8	20	3
O=C(O)c1ccc(N/N=C/c2ccc(-c3ccccc3)cc2)cc1	2	1	92*	x	1	6
Cn1ccc(NC(=O)c2ccc(Cl)cc2)n1	x	6	50	5	18	-1
C[C@H](CO)N1C[C@H](C)[C@@H](CN(C)Cc2ccncc2)Oc2c(NS(C)(=O)=O)cccc2C1=O	1	x	x	21[16.7 µM]	x	x
COc1ccc2nc(NC(=O)Nc3ccccc3)sc2c1	-9	x	68	6	56*!	10
Clc1ccccc1/C=C/c1nc(-c2cccnc2)no1	11	-4	84*	-21	39*	6
Oc1ccc(-c2nnc(SCC3CCCCC3)o2)cc1	x	-1	x	-7	53*	31
CC(=O)Nc1ccc(-c2ccnc3c2CC(C)(C(=O)NC(C)C)O3)cc1 (stereo not drawn)	x	-1	x	-12	41*	x
CC1(C(=O)NS(=O)(=O)c2ccc(C#N)cc2)CCN1C(=O)C1(c2ccccc2)CCCC1 (stereo not drawn)	99*	0	x	4	-3	x
O=C(c1cccnc1)N1CC(=O)N2[C@@H](CO)[C@@H](c3ccc(C#CCC4CCCC4)cc3)[C@@H]2C1	-25	x	x	x	x	x
O=C(COC(=O)[C@H](Cc1c[nH]c2ccccc12)NC(=O)c1ccc(Cl)cc1)Nc1ccc2c(c1)OCO2	x	2	11	2	x	1
CC(C)NC(=O)N(C)C[C@@H]1Oc2ccc(NC(=O)NC3CCCCC3)cc2C(=O)N([C@@H](C)CO)C[C@@H]1C	5	x	x	8[16.7 µM]	x	x
CCCCNC(=O)C1CC(c2cccc(F)c2)=NO1 (stereo not drawn)	-3	x	89*	2	32*	0
C=CCOc1ccc(/C=C2\SC(=S)N(N3CCOCC3)C2=O)cc1	8	1	x	-2	42*	-10
SMILES	GSIS activator	NSD2 HMT inh	MITF act	miR-122 sensor	Wnt act	DYRK1A inh
Clc1ccc(C#Cc2cccnc2)cc1	25	x	109*	-2	24	2
C[C@H]1CN([C@@H](C)CO)S(=O)(=O)c2ccc(C#CC3CC3)cc2O[C@@H]1CN(C)Cc1cccnc1	-16	x	x	12[16.7 µM]	x	x
COc1ccc(C2CC(=O)C(c3ccc(Cl)c(Cl)c3)=CN2Cc2ccccc2)cc1 (stereo not drawn)	x	x	x	x	-5	x
O=C(Nc1ccc(C(F)(F)F)cc1)N1C[C@@H]2N[C@H](C1)C2c1ccc(-c2cccc(F)c2)cc1 (stereo partly drawn)	114*	x	x	x	x	x
O=C(CN1C(=O)CCC1=O)Nc1nc(-c2ccc3ccccc3c2)cs1	-6	3	67	x	44*	5
CCN(CC)S(=O)(=O)c1ccc(NS(=O)(=O)c2ccc(F)cc2)cc1	x	-3	-3	8	x	-4
O=S(=O)(c1ccc(Br)cc1Cl)N1CCN(CCO)CC1	-4	-1	-3	0	-1	1
C[C@H]1CN([C@@H](C)CO)C(=O)c2cc(C#CCN(C)C)cnc2O[C@H]1CN(C)S(C)(=O)=O	12	x	x	-1[16.7 µM]	x	x
CCS(=O)(=O)Nc1ccc2c(c1)C(=O)N(C)[C@H]1CC[C@@H](CC(=O)NCc3ccccc3F)O[C@@H]1CO2	-3	x	x	x	x	x
COCC(=O)Nc1ccc2c(c1)[C@H]1C[C@@H](CC(=O)N(C)C)O[C@H](CO)[C@H]1O2	-12	x	x	-4[16.7 µM]	x	x
COCC(=O)Nc1ccc(S(=O)(=O)NCCc2ccccc2)cc1	x	-1	5	118*	x	4
CO[C@H]1CN(C)C(=O)c2ccc(NC(=O)C3CC3)cc2OC[C@H](C)N(C(=O)C2CCCCC2)C[C@@H]1C	6	x	x	x	x	x
O=C(C(=O)N(C1CCCCC1)C1CCCCC1)c1ccccc1	73*	x	x	x	12	x
COc1ccccc1NS(=O)(=O)c1ccc2ccccc2c1	-7	-11	-4	28	7	11
O=C(NCCO)Nc1ccc2nsnc2c1	1	1	6	x	1	18
Cc1ccc(NS(=O)(=O)c2ccc(C(=O)NCc3ccncc3)cc2)cc1	-20	0	-2	6	-2	1
CC(C)(C)c1nc2ccccc2c2nnc(SCC(=O)Nc3nccs3)n12	77*	17	-24	x	-12	x
N/C(=N\N=C\c1ccc(Br)o1)c1nonc1N	x	2	118*	x	23	-2
Cc1ccc(OCC(=O)Nc2cc(S(=O)(=O)N3CCOCC3)ccc2N2CCCC2)cc1	-19	0	-8	11	4	-2
CCOc1ccccc1NC(=O)c1cccc(NC(=O)c2cccnc2)c1	x	0	x	x	x	x
COCC(=O)N1CCC2(CC1)CN(Cc1cccc(Cl)c1)[C@@H](CO)c1[nH]c3cc(OC)ccc3c12	10	x	x	x	x	x
